CDK5 inh – CDK5/p35 (human) kinase inhibition | Recombinant CDK5/p35, ADP-Glo luminescence, 60 min | Q00535+Q15078 | 0.01% of 330,000 active | inhibition, % at 10 µM;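 active = highest replicate inhibition of at least 50% and at least 75% of replicates reaching 50%; inconclusive = only one of the two criteria met; inactive = both criteria failed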;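 note: plate controls were DMSO neutral control for no effect and GW8510 at 10 µM for full effect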
ALR inh – human ALR oxidase inhibition via reduced H2O2 | 3.8% of 290,000 active | inhibition, % (test concentration not listed) | P55789 | purified ALR, DTT oxidation, H2O2 HRP-luminol luminescence;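 active = mean replicate inhibition above about 79%, with every replicate also reaching it, limit read from the data; inconclusive = only one of the two criteria met; inactive = mean below limit and not every replicate reaching it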
Glyco luc inh – N-linked glycosylation inhibition. D54 ERlucT glycosylation luciferase reporter, 24 h; percent of 100 nM tunicamycin response. reporter increase, % at 12.5 µM. 0.23% of 360,000 active. AID 588692;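 active = mean luciferase reporter signal, scaled so untreated is 0 and the glycosylation-blocking control 100, at or above a set limit in every replicate; inconclusive = mean reaches the limit but not every replicate does; inactive = mean below the limit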;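 note: luciferase carries N-glycosylation sites so blocking glycosylation raises the light; 0% = median of neutral control wells and 100% = median of 100 nM tunicamycin wells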
NSD2 HMT inh – blocks human histone methyltransferase NSD2; NSD2 peptide methylation, AlphaScreen, 120 min; inhibition, % at 12.5 µM; 0.54% of 310,000 active; O96028; in the data active = inhibition above about 50%
Target sequence (O96028 whole entry, looked up): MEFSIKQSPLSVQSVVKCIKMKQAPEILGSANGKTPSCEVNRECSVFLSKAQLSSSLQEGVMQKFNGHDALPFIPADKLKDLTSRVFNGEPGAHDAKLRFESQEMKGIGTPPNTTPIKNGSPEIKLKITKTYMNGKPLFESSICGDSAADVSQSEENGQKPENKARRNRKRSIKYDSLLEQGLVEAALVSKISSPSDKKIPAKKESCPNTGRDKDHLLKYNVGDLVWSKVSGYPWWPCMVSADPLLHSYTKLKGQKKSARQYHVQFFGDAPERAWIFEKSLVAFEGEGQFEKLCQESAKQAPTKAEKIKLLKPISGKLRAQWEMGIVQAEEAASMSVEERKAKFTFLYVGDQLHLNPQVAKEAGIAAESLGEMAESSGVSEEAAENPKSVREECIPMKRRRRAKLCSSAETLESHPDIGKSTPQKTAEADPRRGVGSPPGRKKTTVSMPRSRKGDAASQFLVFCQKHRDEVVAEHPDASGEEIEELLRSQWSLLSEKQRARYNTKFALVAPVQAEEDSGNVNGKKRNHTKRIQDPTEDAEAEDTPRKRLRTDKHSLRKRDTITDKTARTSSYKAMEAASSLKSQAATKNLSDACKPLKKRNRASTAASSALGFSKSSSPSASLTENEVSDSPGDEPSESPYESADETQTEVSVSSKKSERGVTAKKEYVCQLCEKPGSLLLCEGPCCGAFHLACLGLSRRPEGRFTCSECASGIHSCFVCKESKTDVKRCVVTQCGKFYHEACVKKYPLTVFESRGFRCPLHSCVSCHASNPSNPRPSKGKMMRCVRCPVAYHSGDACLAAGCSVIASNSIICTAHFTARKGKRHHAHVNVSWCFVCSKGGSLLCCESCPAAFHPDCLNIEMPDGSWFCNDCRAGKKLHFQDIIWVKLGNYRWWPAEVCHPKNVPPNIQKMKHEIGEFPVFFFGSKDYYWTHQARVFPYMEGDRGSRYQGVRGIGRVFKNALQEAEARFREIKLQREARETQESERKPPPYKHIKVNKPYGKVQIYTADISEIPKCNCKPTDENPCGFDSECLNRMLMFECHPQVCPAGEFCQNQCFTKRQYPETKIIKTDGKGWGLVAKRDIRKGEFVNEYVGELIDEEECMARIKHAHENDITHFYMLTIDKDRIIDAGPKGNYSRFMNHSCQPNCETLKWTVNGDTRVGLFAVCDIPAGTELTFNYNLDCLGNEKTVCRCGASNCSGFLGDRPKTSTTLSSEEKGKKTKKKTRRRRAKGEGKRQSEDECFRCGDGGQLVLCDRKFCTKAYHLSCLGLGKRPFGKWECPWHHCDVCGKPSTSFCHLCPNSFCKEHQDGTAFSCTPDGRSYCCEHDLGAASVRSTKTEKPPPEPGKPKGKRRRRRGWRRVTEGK
CASP6 VEID inh – blocks human caspase-6 cleavage activity. inhibition, % at 12.5 µM. P55212. AID 686996. purified caspase-6, Z-VEID-R110 cleavage fluorescence. 0.53% of 350,000 active;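 active = mean inhibition across replicates at least about 35%, with every replicate also reaching that limit, limit read from the data; inconclusive = only one of the two criteria met; inactive = neither criterion met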;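 note: 0% = median of neutral control wells and 100% = no fluorescence left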
SUMO Mot1 rescue – blocks SUMOylation pathway, rescuing yeast Mot1-301 growth. 1% of 320,000 active. S. cerevisiae Mot1-301 growth rescue, ATP luminescence, 38.5C; percent above DMSO median, 100 means doubled. growth rescue, % at 18.8 µM;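 active = every valid replicate shows activation above 250% relative to neutral control wells; inactive = the rest, any valid replicate at or below 250%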;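 note: OY570 slx delta 5 strain wells were the positive control but not used for scaling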
Starred values were filed as active, the others as inactive; ? = inconclusive; . = no result given. Only some compounds are listed: those with a hit (about 3.9% of all), similar ones and a draw of the others.

SMILES | CDK5 inh | ALR inh | Glyco luc inh | NSD2 HMT inh | CASP6 VEID inh | SUMO Mot1 rescue
CC(C)NC(=O)N(C)C[C@H]1Oc2cc(C#CCN(C)C)ccc2S(=O)(=O)N([C@H](C)CO)C[C@@H]1C | . | . | . | . | 4 | .
O=S1(=O)c2ccccc2N=NN1Cc1cc(Cl)cc(Cl)c1 | . | 99* | . | . | . | -15
NS(=O)(=O)c1ccc(NC(=O)CSc2nnc(NC3CC3)s2)cc1 | -4 | . | 0 | 14 | 36* | .
CNC[C@H]1OCCCC[C@@H](C)Oc2ccc(NC(=O)Nc3cccc4ccccc34)cc2C(=O)N([C@@H](C)CO)C[C@H]1C | . | . | . | . | 2 | .
COc1ccccc1-c1ccc2c(c1)[C@H]1[C@H](CCN1S(=O)(=O)c1cccc(C)c1)[C@@H](CO)N2 | . | . | . | . | -1 | .
C[C@H]1CN([C@@H](C)CO)C(=O)c2cc(C#CC3CCCCC3)cnc2O[C@H]1CN(C)C(=O)Cc1ccccn1 | . | . | . | . | -1 | .
CCN(CCNC(=O)CCCn1nc(C)n2c(cc3sccc32)c1=O)c1ccccc1 | -1 | 98* | 2 | . | -5 | -5
CN1CCN(c2nc(N3CCN(c4ccccc4)CC3)ncc2F)CC1 | -7 | 99* | -5 | 11 | . | -1
C[C@@H]1CN([C@@H](C)CO)C(=O)CCCn2cc(nn2)CO[C@@H]1CN(C)Cc1ccc2c(c1)OCCN2C | . | . | . | . | -3 | .
COCCCn1c2nc3ccccc3nc2c2c(=O)n(Cc3ccccc3Cl)cnc21 | . | -4 | . | . | . | 1
Cc1ccc(S(=O)(=O)n2nc(OC(=O)c3ccccc3C)cc2N)cc1 | -7 | . | 1 | -4 | -3 | 16
Cc1ccc(-n2c(N)c(C#N)c(-c3ccc(Cl)cc3)c(C#N)c2=O)cc1 | 0 | -8 | -2 | -2 | . | -4
Cc1cc2n(n1)SC(Nc1ccccc1)N2 (stereo unspecified) | 6 | 9 | 2 | -7 | . | 47
COC(=O)/C(=C/c1cccnc1)NC(=O)c1ccccc1 | 0 | -1 | 2 | 2 | -2 | 280
Cc1cnc(=O)[nH]c1SCc1ccc([N+](=O)[O-])cc1 | 2 | 99* | 2 | -2 | . | 90
COc1cccc(OCC(O)CN2CCN(c3ccc(Cl)cc3)CC2)c1 (stereo unspecified) | 1 | 45 | 3 | 2 | -2 | -14
COc1ccc(CC(=O)N2CCN(c3ccc(C4=NNC(=O)CC4C)cc3)CC2)cc1 (stereo unspecified) | -1 | 88* | -7 | 0 | . | -6
COCC(=O)N(C)C[C@H]1Oc2cc(C#CCN(C)C)ccc2S(=O)(=O)N([C@@H](C)CO)C[C@@H]1C | . | . | . | . | -1 | .
C[C@H]1CN([C@@H](C)CO)C(=O)Cc2cc(NS(=O)(=O)c3ccccc3)ccc2O[C@@H]1CN(C)C(=O)NC1CCCCC1 | . | . | . | . | 1 | .
CN=c1scc(C)n1/N=C/c1cc(Br)c(O)c(OC)c1 | 0 | 99* | -1 | 6 | 3 | 101
COc1ccc(-c2csc(NC(=O)CSCC(=O)Nc3cc(C)on3)n2)cc1OC | 1 | 99* | 1 | 1 | 6 | -21
CCOC(=O)c1ccccc1NC(=O)Cc1ccccc1OC | -3 | -4 | -2 | -2 | . | 391*
S=C(NCc1ccco1)NCc1ccco1 | -2 | . | 1 | 2 | 52* | .
O=C(COc1ccc(Cl)cc1Cl)NNC(=S)NCc1ccco1 | 2 | 83* | 1 | 1 | 5 | -8
CN(C)c1ccc(/C=N/NC(=O)Cn2nnc3ccccc32)cc1 | -1 | 99* | -1 | 2 | . | -12
SMILES | CDK5 inh | ALR inh | Glyco luc inh | NSD2 HMT inh | CASP6 VEID inh | SUMO Mot1 rescue
c1ccc(NNC2=NCCCCC2)cc1 | 0 | 99* | 1 | -2 | -2 | 46
COc1ccc(NC(=O)CSc2nnc(Cc3ccccc3)c(=O)n2N)cc1OC | 2 | 93* | -3 | -1 | 0 | 3
CNC[C@@H]1Oc2ccc(NS(=O)(=O)c3ccc(Cl)cc3)cc2CC(=O)N([C@H](C)CO)C[C@H]1C | . | . | . | . | 1 | .
O=C(CCNS(=O)(=O)c1ccc(Cl)cc1)N1CCN(c2ncccn2)CC1 | 1 | . | 2 | -1 | -2 | .
Nc1ccc(-c2nc3ccc(C(=O)O)cc3s2)cc1 | 2 | 99* | -17 | 1 | 24 | -4
CN(C)/C=C1\C(=O)Nc2ccccc21 | -1 | 99* | 0 | 2 | . | -5
C[C@@H]1CN([C@@H](C)CO)S(=O)(=O)c2ccc(C#CC3CC3)cc2O[C@H]1CN(C)C(=O)c1ccncc1 | . | . | . | . | 1 | .
CNC(=S)NN(c1ccccc1)c1ccccc1 | -1 | 95* | 1 | 0 | -2 | -2
COc1ccc(SCC(=O)c2cc(C)c(OC(=S)N(C)C)c(C)c2)cc1 | -1 | 92* | -1 | -1 | . | 14
CN1/C(=C/C=N/n2cnnc2)C(C)(C)c2ccccc21 | 0 | 94* | 1 | -2 | . | 1
CC(=O)Nc1ccc(S(=O)(=O)Nc2ccc(N3CCOCC3)cc2)cc1 | 1 | 82* | 1 | 1 | . | 3
Cc1ccc2c(c1)[C@H]1[C@H](CO2)[C@H](c2ccccc2)[C@]2(C)C(=O)Nc3cc(F)c(F)cc3C(=O)N12 | -3 | 0 | 11 | . | 12 | 197
CCOC(=O)Cc1csc(NC(=O)CSc2nnc(-c3ccncc3)o2)n1 | 0 | 25 | -1 | -2 | -2 | -13
CC(=O)Nc1ccc(SC[C@H](C)CN2CC[C@H](C(C)(C)C)CCC2=O)cc1 | 0 | 99* | -1 | . | 1 | 15
Cc1ccc(CN2CCSc3ccc(C(=O)NCc4ccccn4)cc32)cc1 | 3 | 98* | -2 | 4 | 4 | 14
CCOc1ccc(C(=O)C(CN2CCOCC2)c2ccccc2)cc1 (stereo unspecified) | 0 | 0 | 10 | 4 | . | 287*
NC(=O)c1oc2ccccc2c1NC(=O)C1CCCCC1 | 1 | 96* | 0 | . | -4 | -11
COc1ccc(N=C2C(=O)Nc3ccccc32)cc1 | 1 | 86* | 0 | -5 | . | 2
COC(=O)c1ccc(CNC(=O)CSc2nc3ccccc3[nH]2)cc1 | -2 | 41 | 0 | 4 | 6 | -3
CCN(CCCNC(=O)C1CCCN(S(=O)(=O)c2cnc[nH]2)C1)c1ccccc1 (stereo unspecified) | -1 | 98* | 1 | . | 1 | 11
COc1cc(CNc2ccc3[nH]c(=O)[nH]c3c2)ccc1OCc1ccccc1 | -2 | 68 | -3 | -3 | 2 | 33
CN1CCc2cccc3c2C1Cc1ccc(O)c(O)c1-3 (stereo unspecified) | -1 | 98* | 0 | . | -2 | 17
O=C(NN1C(=O)C2CC=C(Cl)CC2C1=O)c1ccncc1 (stereo unspecified) | -2 | -6 | 0 | 22 | 47* | -2
C[C@@H]1CCCCO[C@H](CN(C)C(=O)Nc2cccc3ccccc23)[C@H](C)CN([C@@H](C)CO)C(=O)c2cc(N(C)C)ccc2O1 | . | . | . | . | -1 | .
